From PubChem
Sampled rows, rich in hits. Any-hit rate of the full collection: about 11%.
G9a inh: qHTS Assay for Inhibitors of Histone Lysine Methyltransferase G9a; hit rate 8.8% among 350,000; Histone-lysine N-methyltransferase EHMT2 (Homo sapiens), Q96KQ7; G9a H3K9 monomethylation, AlphaScreen, 2 h; Potency, µM (doses to about 102 µM), inactives show at the top dose activity, negative = inhibition, actives largely listed as inhibitors; note: potency is the fitted concentration of half-maximal effect; % is set by controls: 0 for no effect and ±100 for the full control effect; nearly all actives have a fitted effect of over 75% in size
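G9a (20 nM) was preincubated 15 min with compound, then reacted 2 h at room temperature with 500 nM biotin-H3K9 peptide and 20 µM SAM. Monomethyl-H3K9 detected by AlphaScreen using anti-H3K9me1 antibody.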
PI5P4K alpha inh: qHTS for Inhibitors of phosphatidylinositol 5-phosphate 4-kinase (PI5P4K) | Phosphatidylinositol 5-phosphate 4-kinase type-2 alpha (Homo sapiens), P48426 | hit rate 1.2% among 330,000 | PI5P4Kalpha enzyme, ADP-Glo luminescence, 60 min; stronger effect = lower value | max response, %; active = max response of -50% or lower; inconclusive = between -30% and -50%; inactive = -30% or higher; note: value at the top dose of about 77 µM; % is set by controls: 0 for no effect and ±100 for the full control effect
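Luminescence from ADP-Glo served as readout of PI5P4Kalpha activity in a qHTS format. Reaction: enzyme, substrate, compound, ATP at 5 microM final, 60 min at RT.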
JMJD2A Tudor inh: qHTS Assay for Inhibitors of JMJD2A-Tudor Domain. Lysine-specific demethylase 4A (Homo sapiens), O75164. AlphaScreen JMJD2A-Tudor / H3K4me3 peptide binding. Potency, µM (titrated, usually from 114 µM), without a hit: at the top dose activity change, negative = inhibition, usual class: inhibitors. hit rate 4.4% among 390,000. AID 504339, 2011; note: potency is the fitted concentration of half-maximal effect; % is set by controls: 0 for no effect and ±100 for the full control effect; nearly all actives have a fitted effect of over 50% in size
BAZ2B inh: qHTS Assay for Inhibitors of BAZ2B. Bromodomain adjacent to zinc finger domain protein 2B (Homo sapiens), Q9UIF8. AID 504333, 2011. AlphaScreen BAZ2B-H3K14Ac peptide displacement. hit rate 4.4% among 360,000. Potency, µM (series often up to 114 µM), for the others: at the highest dose activity change, negative = inhibition, usual class: inhibitors; note: potency is the fitted concentration of half-maximal effect; % is set by controls: 0 for no effect and ±100 for the full control effect; nearly all actives have a fitted effect of over 60% in size
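AlphaScreen luminescence quantifies BAZ2B engagement of H3K14Ac peptide; the protein and biotinylated peptide are both at 50 nM final, buffer PBS pH 7.4 with 0.01% Tween-20, all steps at room temperature.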
L3MBTL1 block: qHTS Assay for the Inhibitors of L3MBTL1; Lethal(3)malignant brain tumor-like protein 1 (Homo sapiens), Q9Y468; AlphaScreen L3MBTL1–H3K9me1 peptide binding; Potency, µM (titrated, usually from 57.1 µM), without a hit: at the highest dose activity, negative = inhibition, actives largely listed as inhibitors; hit rate 0.66% among 230,000; note: potency is the fitted concentration of half-maximal effect; % is set by controls: 0 for no effect and ±100 for the full control effect; nearly all actives have a fitted effect of over 60% in size
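AlphaScreen assay: L3MBTL1 (50 nM final) was preincubated 30 min at room temperature with biotinylated H3(1-15)K9me1 peptide (75 nM final), then 30 min with library compounds; streptavidin donor and nickel chelate acceptor beads (10 ug/mL final) added, 30 min dark.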
HP1b binding inh: HTS for Inhibitors of HP1-beta Chromodomain Interactions with Methylated Histone Tails; Chromobox protein homolog 1 (Homo sapiens), P83916; AlphaScreen HP1-beta / biotin-H3K9me3 peptide binding; Potency, µM (titrated, usually from 114 µM), for the others: at the highest dose activity change, negative = inhibition, hits mostly inhibitors; hit rate 0.56% among 390,000; note: potency is the fitted concentration of half-maximal effect; nearly all actives have a fitted effect of over 70% in size
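Compound inhibition of the preformed complex between 50 nM HP1-beta and 50 nM biotinylated H3K9me3 peptide was read by AlphaScreen. Buffer was PBS pH 7.4 with 0.01% Tween-20. Incubations ran 30 min at room temperature, with 10 ug/mL donor/acceptor beads.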
An asterisk follows results filed as active; [ ] = remark or other dose. Unless noted, calls come from the whole dose curve; as a rule, active = well fitted inhibition curve with a large enough effect; inconclusive = small, poorly fitted or top-dose-only effect; inactive = no such curve, though single readings can be large or run the other way.

What do the screens show for `Cc1cc(OCc2nc3ccccc3s2)ccc1N`?
G9a inh: 10µM*; PI5P4K alpha inh: -12; JMJD2A Tudor inh: inconclusive; BAZ2B inh: 40µM*; L3MBTL1 block: inconclusive; HP1b binding inh: inconclusive

Results for CN1C(=O)/C(=C2\SC(=S)N(CC3CCCO3)C2=O)c2ccccc21 (stereo not given) ?
G9a inh: inconclusive; BAZ2B inh: -33%; L3MBTL1 block: -5%

Results for COc1cccc(CN2CCNC(=O)C2CC(=O)NC2CCCC2)c1OC (stereo not given) ?
G9a inh: 40µM*; PI5P4K alpha inh: -11; JMJD2A Tudor inh: -24%; BAZ2B inh: -16%; HP1b binding inh: 9%

What do the screens show for `Cc1cc(C)cc(NC(=O)C2CCCN2S(=O)(=O)c2cccc3nsnc23)c1` (stereo not given)?
G9a inh: -32%[59 µM]; JMJD2A Tudor inh: -31%; BAZ2B inh: -30%; HP1b binding inh: 10%

What do the screens show for `CCn1cc(C(=O)N2CCN(c3cccc(C)c3)C(C)C2)c(=O)c2cc(S(=O)(=O)N3CCOCC3)ccc21` (stereo not given)?
G9a inh: 3%[59 µM]; JMJD2A Tudor inh: -6%; HP1b binding inh: 26%

How did COc1cccc(/C=C2/NC(=O)N(CC(=O)Nc3ccc(C)cc3)C2=O)c1OCc1cccc(C(=O)O)c1 do in these assays?
G9a inh: inconclusive; PI5P4K alpha inh: -26; JMJD2A Tudor inh: inconclusive; BAZ2B inh: 25µM*; HP1b binding inh: inconclusive

What do the screens show for `COc1cc(N)c(C(=O)c2nccc3cc(OC)c(OC)cc23)cc1OC`?
PI5P4K alpha inh: 3; JMJD2A Tudor inh: -35%; BAZ2B inh: -12%; L3MBTL1 block: -4%; HP1b binding inh: 1%

What do the screens show for `Cc1ccc2c(n1)sc1c(=O)n(-c3cccc(C(F)(F)F)c3)nnc12`?
G9a inh: -1%[59 µM]; JMJD2A Tudor inh: -14%; BAZ2B inh: -16%; HP1b binding inh: 28%

What do the screens show for `CCOc1nc(Nc2ccc(OC)cc2)nc(OCC)n1`?
G9a inh: 15%[59 µM]; PI5P4K alpha inh: -3; JMJD2A Tudor inh: 79µM*; BAZ2B inh: 1%; HP1b binding inh: -73%

How did Cc1c2cnn(CC(=O)Nc3cccc(C(F)(F)F)c3)c(=O)c2c(C)n1Cc1ccccc1Cl do in these assays?
G9a inh: 8%[59 µM]; JMJD2A Tudor inh: -23%; BAZ2B inh: -15%; HP1b binding inh: 29%

What do the screens show for `COc1ccc(OCC(=O)Nc2ccc(S(=O)(=O)N3CCN(C)CC3)cc2)cc1`?
G9a inh: -32%; PI5P4K alpha inh: 1; JMJD2A Tudor inh: -12%; BAZ2B inh: -22%; L3MBTL1 block: -7%; HP1b binding inh: 25%

Results for COC(=O)C1=C(C)N(C)C(=O)NC1c1cc2c(cc1[N+](=O)[O-])OCO2 (stereo not given) ?
G9a inh: inconclusive; PI5P4K alpha inh: 1; JMJD2A Tudor inh: -2%; BAZ2B inh: 50µM*; HP1b binding inh: 29%

What do the screens show for `O=c1c2c([N+](=O)[O-])cc([N+](=O)[O-])cc2sn1Cc1ccccc1`?
G9a inh: 1µM*; PI5P4K alpha inh: -80*; JMJD2A Tudor inh: 4.5µM*; BAZ2B inh: 3.5µM*; HP1b binding inh: inconclusive
